# Results filed as inconclusive are left out. Calls of active or inactive are those of the source. How the source made its calls: active means hit-call score of the fitted dose curve at least 0.9, where 1 is the maximum; inconclusive means response in the unintended direction; inactive means score below 0.9.
# Target: human Fibroblast Growth Factor Receptor 3 (FGFR3), FGFR3 (gene 2261) (UniProt P22607)
# Test: NVS_ENZ_hFGFR3: NovaScreen (NVS) Enzymatic Assay for human Fibroblast Growth Factor Receptor 3 (FGFR3)
# Description: NVS_ENZ_hFGFR3 is a biochemical, single-readout assay that uses extracted gene-proteins in a cell-free assay. Measurements were taken 1 hour after chemical dosing in a 384-well plate.NVS_ENZ_hFGFR3 is one of one assay component(s) measured or calculated from the NVS_ENZ_hFGFR3 assay. It is designed to make measurements of enzyme activity, a form of enzyme reporter, as detected with fluorescence intensity signals by Fluorescence and electrophoretic mobility shift technology.Data from the assay component NVS_ENZ_hFGFR3 was analyzed into 1 assay endpoint. This assay endpoint, NVS_ENZ_hFGFR3, was analyzed in the positive analysis fitting direction relative to DMSO as the negative control and baseline of activity. Using a type of enzyme reporter, loss-of-signal activity can be used to understand changes in the enzymatic activity as they relate to the gene FGFR3. Furthermore, this assay endpoint can be referred to as a primary readout, because this assay has produced multiple assay endpoints where this one serves a enzymatic activity function. To generalize the intended target to other relatable targets, this assay endpoint is annotated to the kinase intended target family, where the subfamily is receptor tyrosine kinase.
# Binding assays used specific radioligands (tritiated, iodinated) with non-radioactive competitive displacement ligands in agonist or antagonist protocols (as indicated) and various reference compounds and inhibitors to titrate specific binding to receptors and transporters. Most enzyme assays (CYPs, kinases, phosphatases, proteases, HDACs) used recombinant protein and specific substrates (fluorescence mostly, some colorimetric and radioactive) and inhibitors, followed by a biochemical separation of substrate and product. All assays for the biochemical HTS were initially run in duplicate at a single concentration (10 uM for CYP450 assays and 25 uM for all others). Assay-chemical combinations meeting a pre-defined threshold (e.g., 30% inhibition and other criteria defined below) were then run in singleton concentration-response format with maximum concentration of 20 uM for CYPs and 50 uM for all others. Each assay was run with positive and negative controls, and concurrent controls on every plate. The follow-up (secondary) screen tested active chemical-pairs in concentration series, as well as a few additional assays not tested in the primary screen, some selected negative inactives, and several cases re-run in the concentration series for confirmatory purposes.
# human Fibroblast Growth Factor Receptor 3 (FGFR3), FGFR3 (gene 2261), sequence (P22607 whole entry, looked up): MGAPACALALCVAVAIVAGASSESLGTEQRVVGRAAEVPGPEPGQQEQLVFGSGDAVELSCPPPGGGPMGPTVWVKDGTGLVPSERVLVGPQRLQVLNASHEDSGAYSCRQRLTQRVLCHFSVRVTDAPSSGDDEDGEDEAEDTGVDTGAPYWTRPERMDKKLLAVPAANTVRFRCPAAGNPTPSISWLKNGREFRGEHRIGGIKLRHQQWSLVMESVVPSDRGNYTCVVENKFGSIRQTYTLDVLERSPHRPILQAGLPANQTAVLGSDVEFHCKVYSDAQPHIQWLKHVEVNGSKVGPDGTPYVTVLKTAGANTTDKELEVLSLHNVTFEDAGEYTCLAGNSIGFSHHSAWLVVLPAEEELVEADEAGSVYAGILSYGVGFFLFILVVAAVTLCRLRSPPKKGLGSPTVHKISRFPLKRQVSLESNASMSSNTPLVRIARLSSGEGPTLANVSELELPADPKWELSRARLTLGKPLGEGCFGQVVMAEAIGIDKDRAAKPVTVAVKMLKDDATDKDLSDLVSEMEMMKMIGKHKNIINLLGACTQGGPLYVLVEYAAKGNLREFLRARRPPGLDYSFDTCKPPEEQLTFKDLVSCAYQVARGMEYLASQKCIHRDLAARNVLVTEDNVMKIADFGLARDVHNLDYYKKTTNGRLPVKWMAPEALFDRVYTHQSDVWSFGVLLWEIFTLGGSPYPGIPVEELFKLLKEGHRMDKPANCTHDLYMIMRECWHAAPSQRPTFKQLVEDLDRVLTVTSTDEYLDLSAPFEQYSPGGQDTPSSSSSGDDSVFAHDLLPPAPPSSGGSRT
SMILES,outcome,AC50
COCC(C)N(C(=O)CCl)c1c(C)csc1C (stereo not given),inactive,
CCCCN(CC)c1c([N+](=O)[O-])cc(C(F)(F)F)cc1[N+](=O)[O-],inactive,
CC(Oc1cccc(Cl)c1)C(=O)O (stereo not given),inactive,
CN(C)C(=S)SSC(=S)N(C)C,inactive,
COP(=O)(OC)OC=C(Cl)Cl,inactive,
CCCC1COC(Cn2cncn2)(c2ccc(Cl)cc2Cl)O1 (stereo not given),inactive,
CSc1nnc(C(C)(C)C)c(=O)n1N,inactive,
S=C([S-])NCCNC(=S)[S-].[Mn+2],,40.5 µM (active)
CN(C)[C@@H]1C(=O)C(C(N)=O)=C(O)[C@@]2(O)C(=O)C3=C(O)c4c(O)cccc4[C@@](C)(O)[C@H]3[C@H](O)[C@@H]12,,14.5 µM (active)
S=C(S)NCCNC(=S)S.[Mn+2].[S-]C([S-])=NCCN=C([S-])[S-].[Zn+2],,38.2 µM (active)
CCCC(=NOCC)C1=C(O)CC(CC(C)SCC)CC1=O (stereo not given),inactive,
CNC(=O)ON=C(SC)C(=O)N(C)C,inactive,
CCOc1cc(Oc2ccc(C(F)(F)F)cc2Cl)ccc1[N+](=O)[O-],inactive,
CNC(=O)Oc1ccccc1OC(C)C,inactive,
CCCOc1nn(C(=O)NS(=O)(=O)c2ccccc2C(=O)OC)c(=O)n1C,inactive,
